Results from PubChem BioAssay.
Values without a mark were called inactive. No rule for the calls is given here.

Each molecule was assayed against Pantothenate synthetase (Mycobacterium tuberculosis (strain ATCC 25618 / H37Rv)) (UniProt P9WIL5) (assay: Coupled enzyme confirmation of inhibitors against recombinant Mtb PanC (AID 375;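 also: 0% = full reaction with vehicle and 100% = no enzyme background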)). Conditions: coupled enzyme assay; at 10 µM, hits give high values.
Chain of Pantothenate synthetase (Mycobacterium tuberculosis (strain ATCC 25618 / H37Rv)) (P9WIL5 whole entry, looked up): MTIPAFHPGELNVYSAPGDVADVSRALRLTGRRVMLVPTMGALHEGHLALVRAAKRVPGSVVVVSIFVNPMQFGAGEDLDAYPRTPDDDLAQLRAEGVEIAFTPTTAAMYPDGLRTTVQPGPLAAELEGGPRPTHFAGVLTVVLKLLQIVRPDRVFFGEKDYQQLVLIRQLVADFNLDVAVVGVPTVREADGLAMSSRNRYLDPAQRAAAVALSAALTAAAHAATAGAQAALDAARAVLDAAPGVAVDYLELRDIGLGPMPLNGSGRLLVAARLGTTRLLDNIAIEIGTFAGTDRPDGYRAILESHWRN

Row | Compound | inhibition [%]
1 | Cn1cccc1Cc1nnc(SCC(=O)Nc2ccc(F)cc2F)n1-c1ccc(F)cc1 | 4
2 | Cc1cc(C(=O)Nc2ccc(S(=O)(=O)Nc3onc(C)c3C)cc2)cs1 | 4
3 | CCCNC(=O)c1c(N)n(-c2cc(OC)cc(OC)c2)c2nc3ccccc3nc12 | 8
4 | O=C1C(C=NCCCn2ccnc2)=C(O)c2ccccc21 | 8
5 | COc1ccc(S(=O)(=O)N2CCC(C(=O)NCc3ccco3)CC2)cc1 | 2
6 | COc1cccc(NC(=O)CN2CCN(c3ccccc3F)CC2)c1 | 4
7 | COC(=O)C(NC(C)=O)(Nc1nc2ccc(S(C)(=O)=O)cc2s1)C(F)(F)F (stereo not given) | 0
8 | CC(C)(C)SCCNC(=O)CN1C(=O)c2ccccc2S1(=O)=O | 0
9 | C/C(N)=C(/C#N)C(=O)COC(=O)COc1ccc(Cl)cc1 | 5
10 | O=S(CC(O)COCc1ccc(Cl)cc1)c1ccccn1 (stereo not given) | 0
11 | O=C(CN1CCCN(S(=O)(=O)c2ccc(Br)cc2)CC1)Nc1ccc2cn[nH]c2c1 | 0
12 | Clc1ccc(-c2nnc3sc(-c4ccc(Br)o4)nn23)cc1 | 0
13 | O=C(O)c1cc2nc(-c3ccc(F)cc3)cc(C(F)(F)F)n2n1 | 2
14 | Brc1ccc(-c2nnc3sc(CN4CCC5(CC4)OCCO5)cn23)cc1 | 0
15 | CCc1cc(C(=O)OC)c(NC(=O)CCC(=O)O)s1 | 2
16 | CC1(C)CC(=O)CC(C2(O)C(=O)N(Cc3ccccc3)c3ccccc32)O1 (stereo not given) | 0
17 | Nn1cnnc1SCC(=O)Nc1ccc2c(c1)OCCO2 | 0
18 | COc1cccc(CN2CCN(C(=O)c3ccco3)CC2)c1OC | 3
19 | Cc1cc(NC(=O)c2cnn3c(C(F)F)cc(C4CC4)nc23)no1 | 0
20 | COc1ccc(C(=O)NCCCCCC(=O)O)cc1OC | 0

Row | Compound | inhibition [%]
21 | Cc1cc(NC(=O)COc2cccc3cccnc23)no1 | 6
22 | CCC[C@@H]1C[C@@H](C(=O)N[C@H]([C@@H](C)O)[C@H]2O[C@H](SC)[C@H](O)[C@@H](O)C2O)N(C)C1 (stereo not given in full) | 0
23 | CC(=O)N1c2c(cc(Br)cc2S(=O)(=O)NCC2COc3ccccc3O2)CC1C (stereo not given) | 2
24 | CCOC(=O)c1ccc(S(=O)(=O)Nc2cc(C(C)(C)C)no2)cc1 | 2
25 | COc1ccc(N2CCN(C(=O)CSc3nnc4n3C(C)(C)Cc3ccccc3-4)CC2)cc1 | 0
26 | Cc1ccc(OCC(=O)N2CCN(C(=O)CCC3CCCC3)CC2)cc1 | 0
27 | Cn1c(=O)c2c(nc(NCc3ccco3)n2C/C=C/c2ccccc2)n(C)c1=O | 0
28 | Cc1cc(NC(=O)COc2cccc(Oc3ccccc3)c2)no1 | 8
29 | Cc1sc2ncnc(Oc3ccc(-n4ccnc4)cc3)c2c1C | 4
30 | CCOC(=O)c1ccc(NC(=O)c2ccc(NS(C)(=O)=O)cc2)cc1 | 0
31 | Cc1cc(=O)oc2ccc(OCC(=O)N3CCC(C)CC3)cc12 | 0
32 | CCCc1cc(C(=O)Nc2sc(C)c(C)c2C(=O)OCC)no1 | 3
33 | CCOC(=O)Cc1csc(NC(=O)CSc2nnc(-c3ccncc3)n2Cc2ccco2)n1 | 0
34 | NCCN1CCN(CCN)CC1 | 0
35 | COCCNc1oc(-c2ccc(C)cc2)nc1C#N | 0
36 | CCCC(c1nnnn1Cc1ccc(OC)cc1)N1CCN(c2ccccc2OC)CC1 (stereo not given) | 0
37 | Cc1nc(NC(=O)c2csc3ccccc23)sc1C | 0
38 | Nc1nnc(C(=O)c2ccccc2N)s1 | 0
39 | Cn1cccc1Cc1nnc(SCC(=O)NCc2ccc(F)cc2)n1-c1ccc(F)cc1 | 2
40 | CCOC(=O)C(NC(=O)Nc1ccccc1)(OCC)C(F)(F)F (stereo not given) | 0
